A selection: hits, their analogues and other compounds. The true share with any hit is near 6.5%.
LASV entry inh: blocks Lassa virus binding to or entry into cells | Potency, µM (doses to about 37.9 µM), inactives show at the top dose activity change, negative = inhibition, hits mostly inhibitors | Lassa virus pseudotype entry inhibition, cell reporter | 300,000 compounds, 1.2% hits; calls by dose curve; tested in HEK293 cells; further: potency means the concentration at half of the fitted maximal effect; nearly all actives have a fitted effect of over 50% in size
Vaccinia mCherry: vaccinia inhibition (mCherry reporter); Potency, µM (titrated, usually from 36.5 µM), for inactives: top-dose activity change, negative = inhibition, most hits filed as inhibitors; Vaccinia virus mCherry reporter infection, fluorescence; AID 720579; 310,000 compounds, 0.63% hits; calls by dose curve; tested in A549 cells; further: potency means the concentration at half of the fitted maximal effect; nearly all actives have a fitted effect of over 35% in size
MARV entry inh: blocks Marburg virus binding to or entry into cells; 300,000 compounds, 1.8% hits; Potency, µM (titrated, usually from 37.8 µM), for inactives: top-dose activity change, negative = inhibition, usual class: inhibitors; Marburg virus pseudotyped entry inhibition, cell reporter; calls by dose curve; tested in HEK293 cells; further: potency means the concentration at half of the fitted maximal effect
HCMV antiviral: inhibitors of human cytomegalovirus | HFF cells, HCMV-luciferase reporter, 72 h; stronger effect = lower value | activity change, negative = inhibition, % at 57.5 µM | 410,000 compounds, 4.5% hits | AID 1259415; in the data active means activity change below about -60%; inconclusive means no clear call, values can overlap the other calls; inactive means above about -39%
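HFF cells seeded 16 h at 37C, treated with compounds, infected with luciferase-reporter HCMV at MOI 1 PFU/cell; luciferase read at 72 h post infection, normalized to buffer-only and Salinomycin controls.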
FMDV antiviral: blocks foot and mouth disease virus; FMDV antiviral cell-based qHTS; Potency, µM (highest dose often 57.9 µM), for the others: top-dose activity change, negative = inhibition, actives largely listed as inhibitors; 410,000 compounds, 1.2% hits; AID 1159524; calls by dose curve; tested in HEK293T cells; further: read-out not given here; potency means the concentration at half of the fitted maximal effect; nearly all actives have a fitted effect of over 45% in size
VACV Venus inh: vaccinia inhibition (Venus reporter). Vaccinia virus Venus reporter expression, fluorescence. Potency, µM (series often up to 36.5 µM), for the others: top-dose activity change, negative = inhibition, usual class: inhibitors. 330,000 compounds, 0.46% hits. AID 720580; calls by dose curve; tested in A549 cells; further: potency means the concentration at half of the fitted maximal effect; nearly all actives have a fitted effect of over 30% in size
Starred values were filed as active, the others as inactive; i = inactive; ? = inconclusive; . = no result given; ! = repeats disagree; [ ] = dose if it differs, or a comment. On the % scale 0 is the no-effect control and ±100 the full control effect.

SMILES	LASV entry inh	Vaccinia mCherry	MARV entry inh	HCMV antiviral	FMDV antiviral	VACV Venus inh
CSc1nn(CCC#N)c(=O)[nH]c1=O	.	.	.	2.3	.	.
CCC(C)(C)n1nnnc1C(c1cccc(C#N)c1)N1CCN(c2cc(C)ccc2C)CC1 (configuration not stated)	?	-8.7%	2.91µM*	0.7	-21.5%	-3.6%
CCN(c1ccccc1)S(=O)(=O)c1ccc(N)c(OC)c1	?	-8.3%	3.16µM*	11.9	0.9%	-17.4%
O=C(C[n+]1cccc2cccc(O)c21)c1ccc(Cl)cc1	.	i	.	.	.	3.6%
O=S1(=O)CCO[C@H]2CCCC[C@@H]2N1Cc1cccc(F)c1	.	-23.8%	.	.	.	-16.1%
O=C(CC(NC(=O)c1ccccc1)c1ccccc1)OCc1nc(-c2cccc(Cl)c2)no1 (configuration not stated)	.	-17.5%	.	.	.	-6.4%
COC(=O)c1ccccc1Nc1ccccc1	-7.0%	.	-34.8%	25.8	-6.9%	.
CCCCN(CC)C(=O)CSc1c2c(nc3ccc(Cl)cc13)CCCC2	1.9%[46.1 µM]	-10.8%	-0.6%[46.1 µM]	-38.2	?	-15.0%
Cc1n[nH]c(=S)n1Cc1ccccc1	.	-20.6%	.	-82.2*	-7.4%	-6.0%
Cc1nnsc1C(=O)NC1CCCc2c1cnn2-c1ccc(C(C)(C)C)cc1 (configuration not stated)	.	.	.	-76.4*	?	.
COc1ccccc1NS(=O)(=O)c1cccc(NS(=O)(=O)c2cc(C(=O)O)ccc2OC)c1	13.8%	-12.6%	-10.8%	-101.8*	-5.4%	-5.8%
COc1cccc(CC2(CO)CCCN(Cc3[nH]c4ccc(C)cc4c3C)C2)c1 (configuration not stated)	.	11.2µM*	.	-12.1	7.0%	?
COc1cc(NCCCCC(C)N)c2nccc(C)c2c1 (configuration not stated)	.	?	.	-70.6*	-24.0%	?
N#CC(=C(O)CN1CCN(c2ccccc2F)CC1)c1nc(-c2ccccc2)cs1	12.7%[46.1 µM]	-11.7%	?	-70.8*	8.0%	-23.0%
Cc1cc(Oc2ccc3c(-c4ccccn4)noc3n2)ccc1F	.	.	.	54.8	.	.
Cc1nc2ccccn2c1-c1csc(NCc2ccco2)n1	?	.	-15.5%	-12.4	?	.
CC1=CC(=O)c2c(O)cccc2C1=O	.	i	.	.	8.91µM*	-9.5%
Cc1ccc(-c2cc(NC(=O)CCl)n(-c3ccccc3)n2)cc1	-18.2%	-4.7%	-24.6%[46.1 µM]	-96.7*	22.4µM*	-12.1%
O=C(c1cccc(F)c1)N1CCC2(CC1)CN(c1ccccn1)C2	.	.	.	.	-16.6%	.
CCCCOc1ccc(-c2c(C#N)c(N)nc(SCC(N)=O)c2C#N)cc1	4.47µM*	.	?	33.3	?	?
COc1ccc(CNc2ncnc3c2nc2n3CCCC2)cc1	?	-25.5%	.	15.1	15.5%	-7.6%
CN1CCC(NCCC(c2ccc(F)cc2)c2ccc(Cl)cc2)CC1 (configuration not stated)	?	?	?	-96.9*	-7.3%	11.2µM*
Cc1nc(N)sc1-c1csc(Nc2ncccn2)n1	2.9%	-6.1%	?	-77.1*	0.0%	-6.8%
O=C1/C(=C/c2ccccc2)C[C@@]2(O)[C@H]3Cc4ccc(O)c5c4[C@@]2(CCN3CC2CC2)C1O5 (some centres not stated)	.	?	.	.	10µM*	10µM*
Cc1ccc(S(=O)(=O)Nc2ccc(-c3ccc(N4CCCCCC4)nn3)cc2)c(C)c1	?	-18.6%	.	-14.0	46.4%	-16.0%
SMILES	LASV entry inh	Vaccinia mCherry	MARV entry inh	HCMV antiviral	FMDV antiviral	VACV Venus inh
Cc1cccc(NC(=O)c2ccc([N+](=O)[O-])s2)n1	.	.	.	-77.7*	24.5%	.
CC(C)OC(=O)N(C)C[C@H]1OCc2cn(nn2)CCCC(=O)N([C@@H](C)CO)C[C@@H]1C	.	.	.	-2.6	.	.
CCOC(=O)CSC1=C(C#N)C(c2ccc(Cl)cc2)CC(=O)N1 (configuration not stated)	.	-29.8%	.	9.3	-8.8%	-27.0%
CCOc1ccc(Cc2c(C)[nH]c3ccc(C(=O)O)cc3c2=S)cc1	?	i	-4.8%	-79.1*	-10.9%	-5.0%
COc1ccc(CCNc2ccc(C(CC(N)=O)NC(=O)Cc3cccc4ccccc34)cc2[N+](=O)[O-])cc1 (configuration not stated)	.	?	.	-2.2	?	12.6µM*
Cc1c(Cl)cccc1NC(=O)CSc1nc(=O)n(Cc2cccnc2)c2c1CCC2	0.0%[46.1 µM]	-9.5%	.	16.0	-18.3%	-16.8%
NCCC[C@H](N)CC(=O)N[C@H]1CNC(=O)[C@H]([C@H]2C[C@H](O)N=C(N)N2)NC(=O)C(=CNC(N)=O)NC(=O)[C@H](CO)NC(=O)[C@H](CO)NC1=O	.	.	.	.	-13.5%[16.9 µM]	.
Cc1oc(-c2ccc(Cl)cc2)nc1CN1CCC(C(=O)NCCCN2CCN(c3cccc(Cl)c3)CC2)CC1	?	?	?	?	25.1µM*	14.1µM*
FC(F)(F)c1cnc(-c2cc3c(c(OCC4CCCO4)c2)OCCN(Cc2cccn2-c2nccs2)C3)c(Cl)c1 (configuration not stated)	.	-11.5%	.	.	-10.0%	-1.6%
CCc1ccc(S(=O)(=O)NCCc2csc3nc(-c4ccccc4)nn23)s1	-3.6%[46.1 µM]	-0.6%	.	-78.9*	18.2%	-14.6%
O=C(Nc1ccc(S(=O)(=O)N2CCOCC2)cc1)c1ccc([N+](=O)[O-])o1	-24.5%	?	?	-98.5*	-14.4%	17.8µM*
COc1cc(OC)c(OC)cc1/C=C1\CCC/C(=C\c2cc(OC)c(OC)cc2OC)C1=O	?	-27.5%	?	-90.2*	?	-9.1%
CCCOC(=O)c1c(C)oc2c1cc(NS(=O)(=O)c1ccc(OCC)cc1)c1ccccc12	?	?	?	-96.1*	7.4%	?
CCOc1ccc(S(=O)(=O)/N=C(/Nc2ccc(S(N)(=O)=O)cc2)c2ccccc2)cc1	.	.	.	-102.9*	20.4%	.
c1ccc(-c2cn3c4c(sc3n2)CCCC4)cc1	?	-6.1%	1.12µM*	?	-52.0%	-16.1%
